# In all, about 69,000 compounds went through this assay and about 8,600 (12%) showed an effect of 50% or more. What follows is part of a selection rich in strong results, with near analogues and random picks from the rest.
# System: Plasmodium berghei
# Assay: Screen against P. berghei liver stage (PbLuc), transformed with Luciferase, at 10uM
# Format: functional, HepG2
# Settings: tested at 10 uM
row,Compound,INHIBITION
1,CN1CCO[C@@H]2CN(C(=O)NCc3cccc(F)c3)CC[C@@H]2C1,17.7%
2,CCSc1ccc(C(=O)N2CCCCC2C(=O)N2CCCC2)cn1 (stereo not drawn),20.4%
3,CCc1cc2cc(OC)c(OC)cc2nc1SCCN1CCCCC1,43.4%
4,Cc1ncsc1C(=O)N1CCCC1c1c(C)nn(C)c1Cl (stereo not drawn),-0.96%
5,CC(C)(C)C(=O)N1CCCC1c1nccnc1Cl (stereo not drawn),-7.66%
6,Cc1cc(C(=O)N2CCc3nc(C4CCCN4)ncc3C2)cs1 (stereo not drawn),-16.5%
7,Cc1cccc(NC2CCN(C(=O)Nc3cccc4[nH]ccc34)CC2)n1,76.1%
8,COc1ccc(C2CCCN2Cc2ccc(S(=O)(=O)N(C)C)o2)cc1 (stereo not drawn),37.4%
9,CCCS(=O)(=O)N1CCC2(CC1)CN(CC1CCOC1)c1ccccc12 (stereo not drawn),87.4%
10,CC(NC(=O)CCC(C)(C)C)C(=O)Nc1ccc(-n2cncn2)cc1 (stereo not drawn),50%
11,Cc1sc2nc(C(F)(F)F)nc(N3CCN(C)CC3)c2c1C,65.8%
12,COCCCN1CC2(CCN(C(=O)Cc3csc(C)n3)CC2)CC1=O,-44.8%
13,N#Cc1ccc(N2CCCC2Cn2cccn2)nc1 (stereo not drawn),-155%
14,CCCn1c(=O)n(CCC(=O)N(C)Cc2ccc(C)o2)c2ccccc21,83.2%
15,COCCOc1ccccc1CNCc1c(C)nn(C)c1N(C)C,-2.44%
16,CCNc1ncc(C(=O)NCCCc2ccncc2)cn1,19.4%
17,NC1CCCCN(Cc2cc(-c3ccccc3OC(F)(F)F)no2)C1 (stereo not drawn),79.7%
18,O=C(CO)N1CCCC(N2CCN(c3ccccc3F)CC2)C1 (stereo not drawn),65.6%
19,Cc1ccccc1CN1CCN(C(=O)c2cnc(C3CC3)[nH]c2=O)CC1,27.5%
20,O=C(C1=CCCC1)N1C[C@@H]2COC[C@]2(COc2cccnc2)C1,33%
21,CC(C)(C)CC(=O)NCCn1ccc(-c2ccncc2)n1,-4.99%
22,O=C(Cn1nc2c(cc1=O)CCCC2)NC(Cc1ccccc1)C(=O)O (stereo not drawn),-30.4%

row,Compound,INHIBITION
1,O=C(NC1CCC1)[C@@H]1CCO[C@@H]2CCN(C3CCCC3)C[C@@H]21,53.4%
2,CC(=O)c1cc(C(=O)N2Cc3ccccc3OC3(CCOCC3)C2)cs1,-26.2%
3,Cc1nc(C2CCCN2Cc2nc(C3CC3)no2)no1 (stereo not drawn),26.9%
4,N#Cc1cccnc1N1CCCC(CO)(Cc2ccc(F)cc2)C1 (stereo not drawn),85.5%
5,OCCNc1nccc(-c2c[nH]nc2-c2ccco2)n1,-43.4%
6,Cc1cc(-c2n[nH]c3c2CN(S(=O)(=O)c2ccsc2)CC3)c(C)o1,54.4%
7,Cc1c(Cl)cccc1NC(=O)c1nc[nH]n1,-1.16%
8,COc1cccc(CN2CCC(O)(c3ccc(C)cn3)CC2)c1OC,-57.5%
9,CNC(=O)CNC(=O)c1ccc(-c2scnc2C)nc1,-89.4%
10,CCOC(=O)N1CCN(C(=O)c2cc(-c3ccc(Cl)cc3Cl)on2)CC1,-6.91%
11,Cc1cc(NCc2cc3n(n2)CCCN(S(C)(=O)=O)C3)ncn1,-9.86%
12,O=C(c1cccnc1N1CCOCC1)N1CCCC(n2cccn2)C1 (stereo not drawn),-62.365%
13,COCCN1CC2(CCCN(Cc3cc(=O)c(OC)co3)C2)CCC1=O (stereo not drawn),23.9%
14,Cc1nc(NC(=O)C(C)N(C)Cc2cccc(C#N)c2)sc1C (stereo not drawn),-24.7%
15,CCS(=O)(=O)N1CCc2ccc(NC(=O)Nc3cccc(F)c3)cc21,91.4%
16,CS(=O)(=O)N1C[C@@H]2COC[C@@H](CC(=O)N3CCCCO3)[C@@H]2C1,28.2%
17,C[C@@H]1CN(C(=O)C2CCOCC2)C[C@]12CCN(c1cccnc1)C2=O,18.5%
18,O=C(NC1CCOCC1)c1cccc(C2CCCNC2)c1 (stereo not drawn),27.7%
19,COc1cccc(OCCc2cncc(C(N)=O)c2)c1,15.9%
20,CN(C)Cc1ccnc(NS(=O)(=O)Cc2cccc(F)c2)c1,27%
21,CCCc1nc(C(C)(C)NC(=O)C2CC(=O)N(C3CC3)C2)no1 (stereo not drawn),40%
22,O=C1CCCN1CC1CN(C(=O)C2CCOCC2)Cc2nccn2C1 (stereo not drawn),0.542%

row,Compound,INHIBITION
1,O=S(=O)(NCc1ccccc1)Nc1ccc(-n2ccnc2)cc1,44.8%
2,COC1CCN(CCNc2ncc(Br)cc2C)CC1,41.5%
3,COCCC1(C(=O)O)CCCN(C(=O)c2cnc3c(c2)CCCC3)C1 (stereo not drawn),47.1%
4,CC(C)c1cc(NC(=O)CNC2CCc3ncnn3C2)on1 (stereo not drawn),65.3%
5,CC(=O)N1CCC(c2cc(C(F)(F)F)n3ccnc3n2)CC1,-22.6%
6,CN1CCN(C2COC3(CCN(c4ccc(C#N)cc4)CC3)C2)CC1 (stereo not drawn),39.5%
7,CC(C)CS(=O)(=O)N1CCC2(CC1)CCn1c(-c3cnn(C)c3)cnc12,5.41%
8,CCC=C(C)C(=O)NCc1ccnc(OC2CCOCC2)c1,56%
9,CCc1ncc(CN(CCc2ccccc2)Cc2cccs2)cn1,45.1%
10,CS(=O)(=O)N1Cc2nccn2CC(CNC(=O)c2cccnc2)C1 (stereo not drawn),2.79%
11,O=C(c1cc[nH]n1)N(Cc1ccccc1)CC1CCC1,72.3%
12,CN(C)c1ccc(CNC(=O)NCCc2cccs2)cn1,-11.9%
13,Cn1ncc2c1C(COCC1CC1)N(Cc1ccoc1)CC2 (stereo not drawn),-29.3%
14,COc1cc(-c2noc(C(CC(C)C)N3CCCCC3=O)n2)ccn1 (stereo not drawn),34.1%
15,COc1cccc(N2CCN(CCC(=O)NC3CCCCC3)CC2)c1,64.6%
16,Cc1nc(C(=O)N2CCCC(c3cc(C(F)(F)F)[nH]n3)C2)c[nH]1 (stereo not drawn),33.8%
17,O=C(C[S+]([O-])Cc1cccc(F)c1)NC1CCCC1 (stereo not drawn),54.4%
18,COc1ccc2c(=O)n(CC3CC3)ccc2c1OC,6.28%
19,Cc1noc(C)c1CN1CCC2(CC1)C(c1cnn(C)c1)CC(=O)N2C (stereo not drawn),41.2%
20,NCc1cccc(NC(=O)CCN2CCOCC2)c1,-5.1%
21,CCn1ncc2c1CCCC2NCc1cccc2c1OCO2 (stereo not drawn),33.8%
22,Cc1cccc(N2CCc3ncc(CNS(C)(=O)=O)n3CC2)n1,22.4%

row,Compound,INHIBITION
1,CCNc1cc2c(nn1)CCN(C(=O)c1c(C)noc1C)C2,14.1%
2,CC1CN(C(=O)NCc2cccc(C#N)c2)CCN1CC(F)(F)F (stereo not drawn),19%
3,COc1ccc(-c2cccc(CC3(C(=O)O)CCOCC3)c2)cc1,29.2%
4,c1ccc(CCN2CCCC2c2cccc(Nc3nccs3)n2)cc1 (stereo not drawn),69.2%
5,Cc1cc(CNc2nccc(N)n2)c2[nH]c(C)c(C)c2c1,66.9%
6,N#Cc1cn(C2CC2)c(=O)n(CC(O)c2ccc(F)cc2)c1=O (stereo not drawn),35.85%
7,O=C(Cc1csc(-c2ccccc2F)n1)NCc1cccc(C(=O)O)c1,0.29%
8,Cn1cncc1CN1CCc2nc3sccc3c(=O)n2CC1,-9.08%
9,Cn1cc(-c2ncnc3c2CCN(C(=O)c2cscn2)CC3)cn1,14.6%
10,Cc1c2ncn(CC(=O)c3ccccc3)c(=O)c2nn1C,14.9%
11,CCOc1c(F)cccc1C(=O)N(c1cccnc1)C(C)C,55.1%
12,CCN(CC)CC1CN(Cc2nccs2)Cc2nccn2C1 (stereo not drawn),-42.8%
13,Cc1ccc(C(=O)NC2CCN(Cc3nc(CC(C)C)no3)CC2)s1,18.6%
14,CC(=O)Nc1ccc(OCc2noc(C(=O)N3CCCCC3)n2)cc1,17.1%
15,CN(C)Cc1ccnc(C2CCCN2Cc2ccc(F)cn2)n1 (stereo not drawn),63.4%
16,O=C(NCC1CCCCC1)N1C[C@@H]2C[C@H](C(=O)N3CCCC3)[C@H](C1)O2,48.2%
17,O=C(O)c1ccccc1-c1cnc(Cn2c(=O)cc[nH]c2=O)s1,22%
18,COc1ccc(C[C@H]2CN(C(=O)CS(C)(=O)=O)CC[C@H]2OC)cc1,33.4%
19,CCCC(=O)N1CCN(Cc2cc(-c3ccncc3)nn2C)CC1,8.72%
20,CN(C)CCOCC1CN(C(=O)c2ccsc2)Cc2ccnn2C1 (stereo not drawn),-10.3%
21,O=C1CN(C(=O)CC2c3ccccc3CCc3ccccc32)CCN1,42.1%
22,Cc1cc(C)c(CNC(=O)NC(C)c2ccc3c(c2)CCC3)c(=O)[nH]1 (stereo not drawn),48.2%

row,Compound,INHIBITION
1,Cc1cc(C)nc(N2CCN(C(=O)c3ccc(C4CCCO4)s3)CC2)n1 (stereo not drawn),36.8%
2,COc1cccc(CC(=O)N2CCc3ncnc(NC(C)C)c3CC2)c1,-4.55%
3,CC(C)COC(=O)N1CC(=O)N(Cc2ccco2)CC(O)C1 (stereo not drawn),47.2%
4,CCn1cc2c(n1)CN(S(=O)(=O)c1cccnc1)CC2COC (stereo not drawn),8.85%
5,Cc1nc[nH]c1CN1CCCN(c2nc3ccccc3s2)CC1,76.6%
6,O=c1[nH]nc2c(N3CCOCC3)nccn12,56.5%
7,CCOc1ccc(CC(=O)N2CCN(c3nccn3CC)CC2)cc1,49.1%
8,CCc1nc(C)sc1CN1CC[C@](O)(CC)[C@H](O)C1,-31.7%
9,CCc1c(C(=O)N2CC(C)OC(C)(C)C2)cnn1-c1ccccn1 (stereo not drawn),2.97%
10,C[C@]1(O)CN(Cc2cccc(C(=O)O)c2)CC[C@@H]1Oc1cccc(F)c1,17.4%
11,Cc1ncncc1-c1ccnc(N(C)C)n1,4.08%
12,Cc1cc(C(=O)N(C)Cc2cnn(C)c2C)n(C)n1,68.9%
13,O=C(C1CC(c2cccc(F)c2)=NO1)N1CCc2ccccc21 (stereo not drawn),-12.2%
14,COC(=O)CN1CCC(C(=O)c2cc(F)ccc2F)CC1,15.3%
15,Cc1nc(C)n(CC2CCCCN2CC(=O)N(C)Cc2ccco2)n1 (stereo not drawn),28.6%
16,O=c1cc(CN2CCCC2)nc2n1CCCN(S(=O)(=O)C1CC1)C2,29.5%
17,Cc1cnn(CC2CCCN2CC(=O)Nc2cc(C)nn2C)c1 (stereo not drawn),38.6%
18,CCc1nn(C)c(Cl)c1CN(CC)Cc1cnn(CC)c1,-21.9%
19,O=C(c1cnccn1)N1CCC2(CCN(Cc3ccsc3)C2)CC1,23.3%
20,Cn1cnc2c1C(COCc1ccccc1)N(Cc1ccncc1)CC2 (stereo not drawn),15.9%

# From ChEMBL document CHEMBL4513216, “Probing the Open Global Health Chemical Diversity Library for Multistage-Active Starting Points for Next-Generation Antimalarials” (ACS Infect Dis, 2020)
